Results: the supplement of paper PMC10849652
The full data set covers some 7,900 targets. This sample favours those with a hit. About 0.6% of all pairs of compound and target were hits.

compound: c1cn2cc(-c3ccc4cn[nH]c4c3)nc(Nc3ccc(N4CCOCC4)cc3)c2n1 [entospletinib]; test: log2 fold change, soluble protein after heating vs DMSO (PISA); higher = thermal stabilisation; K562 cells, 10 uM, 30 min; active = over 0.2 and 3.5 SD of the protein, either way, in both replicates (recomputed)
How it was run: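 Values are thermal stability changes relative to control samples and are taken from duplicates. They are stated as log2 fold changes. Before quantification by TMTpro 16plex LC-MS/MS with equalised channel sums, K562 cells at 2×10^6 cells/mL were treated with 10 μM compound for 30 min, heated in aliquots for 3 min across 48°C-58°C, pooled, extracted in PBS with 0.5% NP-40 at 4°C, and centrifuged at 21,000xg for 90 min to give the soluble supernatant.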

Sequence of UniProt Q14151 (Q14151 whole entry, looked up): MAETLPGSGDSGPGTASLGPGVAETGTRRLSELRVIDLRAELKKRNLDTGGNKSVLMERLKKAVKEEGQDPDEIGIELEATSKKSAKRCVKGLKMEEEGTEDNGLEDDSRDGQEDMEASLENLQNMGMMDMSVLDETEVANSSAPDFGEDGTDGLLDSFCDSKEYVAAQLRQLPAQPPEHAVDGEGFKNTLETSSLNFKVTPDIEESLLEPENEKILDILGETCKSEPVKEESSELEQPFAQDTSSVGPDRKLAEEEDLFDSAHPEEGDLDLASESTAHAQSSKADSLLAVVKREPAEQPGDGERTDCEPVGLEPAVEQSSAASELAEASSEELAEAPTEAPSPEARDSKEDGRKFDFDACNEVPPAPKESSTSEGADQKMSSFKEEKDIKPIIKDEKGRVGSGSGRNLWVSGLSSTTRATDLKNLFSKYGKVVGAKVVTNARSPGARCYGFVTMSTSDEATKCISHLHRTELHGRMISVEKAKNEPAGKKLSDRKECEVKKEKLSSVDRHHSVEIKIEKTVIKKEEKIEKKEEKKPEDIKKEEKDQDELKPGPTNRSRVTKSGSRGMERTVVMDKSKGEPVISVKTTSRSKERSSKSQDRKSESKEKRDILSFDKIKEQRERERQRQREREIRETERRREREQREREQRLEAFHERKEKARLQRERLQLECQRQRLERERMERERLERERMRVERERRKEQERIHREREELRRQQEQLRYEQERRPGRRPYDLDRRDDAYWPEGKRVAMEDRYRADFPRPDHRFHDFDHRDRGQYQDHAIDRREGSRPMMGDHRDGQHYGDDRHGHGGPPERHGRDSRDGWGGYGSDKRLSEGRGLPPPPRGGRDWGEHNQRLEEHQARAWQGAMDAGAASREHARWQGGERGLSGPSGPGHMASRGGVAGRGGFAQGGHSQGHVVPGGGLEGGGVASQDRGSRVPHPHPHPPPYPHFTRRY
Sequence of UniProt P49792 (P49792 whole entry, looked up): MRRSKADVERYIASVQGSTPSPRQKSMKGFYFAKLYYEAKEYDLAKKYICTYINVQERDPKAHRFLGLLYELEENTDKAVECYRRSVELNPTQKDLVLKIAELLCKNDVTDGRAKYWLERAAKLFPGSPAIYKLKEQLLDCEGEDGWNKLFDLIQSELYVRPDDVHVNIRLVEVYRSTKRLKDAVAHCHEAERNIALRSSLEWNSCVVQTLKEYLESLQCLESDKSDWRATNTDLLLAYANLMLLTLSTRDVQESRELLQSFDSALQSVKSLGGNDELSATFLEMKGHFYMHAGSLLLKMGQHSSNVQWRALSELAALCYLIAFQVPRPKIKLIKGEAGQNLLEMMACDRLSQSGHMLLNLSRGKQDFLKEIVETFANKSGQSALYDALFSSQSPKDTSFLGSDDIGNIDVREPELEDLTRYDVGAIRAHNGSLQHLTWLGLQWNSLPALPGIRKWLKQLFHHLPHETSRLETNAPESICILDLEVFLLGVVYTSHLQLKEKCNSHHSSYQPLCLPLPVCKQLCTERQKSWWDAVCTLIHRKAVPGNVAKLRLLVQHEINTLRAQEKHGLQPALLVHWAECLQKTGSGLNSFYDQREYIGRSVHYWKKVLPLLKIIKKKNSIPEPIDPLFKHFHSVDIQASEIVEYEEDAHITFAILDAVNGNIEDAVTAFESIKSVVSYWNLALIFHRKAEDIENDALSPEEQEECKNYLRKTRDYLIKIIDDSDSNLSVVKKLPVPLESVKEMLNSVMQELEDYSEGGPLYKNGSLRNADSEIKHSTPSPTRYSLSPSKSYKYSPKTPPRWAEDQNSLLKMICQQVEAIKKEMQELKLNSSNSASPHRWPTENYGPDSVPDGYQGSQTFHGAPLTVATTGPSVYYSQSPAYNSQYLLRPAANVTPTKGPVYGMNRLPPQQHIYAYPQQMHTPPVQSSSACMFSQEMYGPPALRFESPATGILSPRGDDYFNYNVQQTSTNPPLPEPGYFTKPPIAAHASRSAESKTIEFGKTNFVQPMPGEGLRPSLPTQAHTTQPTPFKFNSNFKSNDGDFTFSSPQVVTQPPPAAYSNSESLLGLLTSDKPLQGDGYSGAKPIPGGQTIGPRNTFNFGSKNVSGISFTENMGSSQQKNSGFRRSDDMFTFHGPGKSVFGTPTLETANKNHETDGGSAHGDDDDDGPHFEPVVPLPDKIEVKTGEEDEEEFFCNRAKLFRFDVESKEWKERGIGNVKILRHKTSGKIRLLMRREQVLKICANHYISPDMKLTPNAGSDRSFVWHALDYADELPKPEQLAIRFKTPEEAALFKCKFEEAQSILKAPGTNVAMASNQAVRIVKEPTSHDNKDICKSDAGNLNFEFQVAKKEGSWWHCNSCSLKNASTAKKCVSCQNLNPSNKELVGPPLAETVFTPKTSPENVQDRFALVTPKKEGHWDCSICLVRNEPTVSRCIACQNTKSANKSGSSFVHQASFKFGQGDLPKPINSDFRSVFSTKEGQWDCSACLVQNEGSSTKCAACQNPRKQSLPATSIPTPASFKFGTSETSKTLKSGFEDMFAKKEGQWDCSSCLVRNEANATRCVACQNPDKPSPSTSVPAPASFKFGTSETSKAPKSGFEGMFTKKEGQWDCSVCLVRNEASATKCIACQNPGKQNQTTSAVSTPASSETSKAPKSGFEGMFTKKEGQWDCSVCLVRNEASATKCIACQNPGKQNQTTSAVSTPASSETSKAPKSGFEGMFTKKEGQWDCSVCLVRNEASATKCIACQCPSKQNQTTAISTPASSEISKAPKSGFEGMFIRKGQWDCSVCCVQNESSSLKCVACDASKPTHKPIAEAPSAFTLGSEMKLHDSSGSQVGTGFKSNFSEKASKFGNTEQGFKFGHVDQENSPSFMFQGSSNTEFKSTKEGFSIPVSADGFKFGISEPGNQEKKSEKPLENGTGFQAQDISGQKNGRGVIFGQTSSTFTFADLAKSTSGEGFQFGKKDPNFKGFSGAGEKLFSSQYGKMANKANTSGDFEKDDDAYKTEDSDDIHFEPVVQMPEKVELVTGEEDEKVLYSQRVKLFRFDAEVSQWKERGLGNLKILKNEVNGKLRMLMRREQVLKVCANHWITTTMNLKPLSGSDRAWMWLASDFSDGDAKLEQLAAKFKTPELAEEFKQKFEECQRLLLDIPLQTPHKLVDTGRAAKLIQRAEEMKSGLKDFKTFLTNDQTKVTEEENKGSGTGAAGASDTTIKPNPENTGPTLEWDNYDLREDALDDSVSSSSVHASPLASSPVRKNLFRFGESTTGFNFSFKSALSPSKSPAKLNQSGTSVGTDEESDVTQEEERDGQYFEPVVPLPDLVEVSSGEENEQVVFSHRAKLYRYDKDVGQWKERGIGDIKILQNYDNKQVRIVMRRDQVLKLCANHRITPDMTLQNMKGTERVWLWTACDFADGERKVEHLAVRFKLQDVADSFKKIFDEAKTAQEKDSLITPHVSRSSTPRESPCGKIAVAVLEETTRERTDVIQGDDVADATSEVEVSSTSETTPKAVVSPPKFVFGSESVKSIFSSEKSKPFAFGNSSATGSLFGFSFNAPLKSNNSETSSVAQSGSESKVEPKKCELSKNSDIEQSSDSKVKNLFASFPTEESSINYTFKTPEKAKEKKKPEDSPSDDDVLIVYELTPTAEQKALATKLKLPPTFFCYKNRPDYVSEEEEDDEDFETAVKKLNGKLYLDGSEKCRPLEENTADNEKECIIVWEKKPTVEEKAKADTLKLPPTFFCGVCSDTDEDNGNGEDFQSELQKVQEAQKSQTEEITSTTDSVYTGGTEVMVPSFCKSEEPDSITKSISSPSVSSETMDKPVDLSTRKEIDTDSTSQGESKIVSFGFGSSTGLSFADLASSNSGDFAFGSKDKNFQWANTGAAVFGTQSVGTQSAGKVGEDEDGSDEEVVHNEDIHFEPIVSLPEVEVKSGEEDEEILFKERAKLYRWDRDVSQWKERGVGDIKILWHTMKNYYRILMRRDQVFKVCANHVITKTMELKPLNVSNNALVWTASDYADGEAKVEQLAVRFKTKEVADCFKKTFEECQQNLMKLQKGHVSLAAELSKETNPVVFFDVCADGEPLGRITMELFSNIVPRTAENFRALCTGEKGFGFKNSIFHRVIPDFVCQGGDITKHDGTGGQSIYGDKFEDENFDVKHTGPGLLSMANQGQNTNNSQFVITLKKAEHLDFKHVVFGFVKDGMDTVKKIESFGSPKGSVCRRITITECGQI
Sequence of UniProt Q96D15 (Q96D15 whole entry, looked up): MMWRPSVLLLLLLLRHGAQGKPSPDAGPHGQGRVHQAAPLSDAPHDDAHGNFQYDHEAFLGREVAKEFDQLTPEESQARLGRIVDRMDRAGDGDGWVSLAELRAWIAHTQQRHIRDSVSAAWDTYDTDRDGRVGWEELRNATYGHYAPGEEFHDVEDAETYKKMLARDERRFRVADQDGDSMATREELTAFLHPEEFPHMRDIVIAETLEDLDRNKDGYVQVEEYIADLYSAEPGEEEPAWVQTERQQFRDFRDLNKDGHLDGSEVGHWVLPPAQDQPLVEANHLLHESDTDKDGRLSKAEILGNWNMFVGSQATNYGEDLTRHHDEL
Sequence of UniProt O14730 (O14730 whole entry, looked up): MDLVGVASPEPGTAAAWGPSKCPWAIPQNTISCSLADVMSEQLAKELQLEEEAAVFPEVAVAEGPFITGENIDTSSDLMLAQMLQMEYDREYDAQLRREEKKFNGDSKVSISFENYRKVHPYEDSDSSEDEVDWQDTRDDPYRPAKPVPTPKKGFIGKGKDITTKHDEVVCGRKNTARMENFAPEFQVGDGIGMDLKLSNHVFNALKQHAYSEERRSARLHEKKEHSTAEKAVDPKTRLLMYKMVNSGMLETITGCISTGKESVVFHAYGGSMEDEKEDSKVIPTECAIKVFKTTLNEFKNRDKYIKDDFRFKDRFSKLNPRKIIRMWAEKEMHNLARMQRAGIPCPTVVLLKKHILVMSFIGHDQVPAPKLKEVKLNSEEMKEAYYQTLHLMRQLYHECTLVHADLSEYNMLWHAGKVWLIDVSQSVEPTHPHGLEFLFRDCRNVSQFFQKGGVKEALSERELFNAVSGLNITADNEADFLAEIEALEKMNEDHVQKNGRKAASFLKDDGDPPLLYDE

Target	log2 fold change
SCYL3 isoform 2 (UniProt Q8IZE3)	-0.09 (inactive)
SAAL1 (UniProt Q96ER3)	0.093 (inactive)
RAD50, A0A494C0Y7	-0.108 (inactive)
RTF2 (UniProt Q9BY42)	-0.069 (inactive)
SCPEP1 (UniProt Q9HB40)	0.004 (inactive)
RCN3 (UniProt Q96D15)	-0.156 (inactive)
SDHAF2 (UniProt Q9NX18)	0.001 (inactive)
RIOK3 (UniProt O14730)	-0.001 (inactive)
SHROOM2 (UniProt Q13796)	-0.173 (inactive)
SAFB2 (UniProt Q14151)	0.05 (inactive)
RRS1 (UniProt Q15050)	0.066 (inactive)
RPS19 (UniProt P39019)	0.057 (inactive)
RPTOR (UniProt Q8N122)	-0.048 (inactive)
SEC31A (UniProt O94979)	-0.119 (inactive)
SEC23A (UniProt Q15436)	0.106 (inactive)
RRP9 (UniProt O43818)	0.012 (inactive)
SCAF8 isoform 2 (UniProt Q9UPN6)	-0.042 (inactive)
RANBP2 (UniProt P49792)	-0.009 (inactive)
ROCK2 (UniProt O75116)	-0.049 (inactive)
SH3GL1 (UniProt Q99961)	-0.008 (inactive)
RABGGTA (UniProt Q92696)	-0.013 (inactive)
SLC1A3 (UniProt P43003)	0.028 (inactive)
SDHC (UniProt Q99643)	0.032 (inactive)
